# High-throughput results deposited in PubChem BioAssay by National Center for Advancing Translational Sciences (NCATS).
# IL-1B inflam inh – qHTS for Inhibitors of Inflammasome Signaling: IL-1-beta AlphaLISA Primary Screen | THP-1 LPS/ATP IL-1B secretion, AlphaLISA, 16 h; stronger effect = lower value | activity change, % at 57.5 µM | hit rate 4.7% among 360,000 | AID 743279, 2014; in the data active means activity change below about -50%; inconclusive means mostly about -30% to -49%
#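 Secreted IL-1B measured by AlphaLISA bead assay after 16 h compound exposure of THP-1 cells; compounds (final up to 57.5 uM) added 1 h before LPS (250 ng/mL) and ATP (1.25 mM) stimulation; lower signal means less secretion.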
# TDP1 cell CPT – qHTS for Inhibitors of human tyrosyl-DNA phosphodiesterase 1 (TDP1): qHTS in cells in presence of CPT; hit rate 12% among 420,000; Potency, µM (series often up to 46.2 µM), inactives show at the highest dose activity change, negative = growth inhibition, hits mostly inhibitors; chicken DT40 Tdp1-/-;hTDP1 cells + 20 nM CPT, ATP luminescence, 48 h; further: potency means the concentration at half of the fitted maximal effect; nearly all actives have a fitted effect of over 55% in size
#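 Chicken DT40 Tdp1-/- cells complemented with human TDP1, 400 cells/well, exposed to compounds plus 20 nM camptothecin for at least 48 h at 37 C; viability read as ATP content by CellTiter-Glo luminescence.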
# HT1080 IDH1KD tx – qHTS for induction of synthetic lethality in tumor cells producing 2HG: qHTS for the HT-1080-IDH1KD cell line; HT-1080 IDH1 knockdown viability, ATP luminescence, 48 h; Potency, µM (highest dose often 46.1 µM), inactives show at the top dose activity, negative = toxicity, most hits filed as cytotoxic; hit rate 2% among 360,000; AID 686971, 2013;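 further: potency means the concentration at half of the fitted maximal effect; 0% = DMSO wells and -100% = cell-free medium wells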
#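 Viability of IDH1-knockdown HT-1080 fibrosarcoma cells was assessed by CellTiter-Glo after 48 h at 37 °C with titrated compound; concentration-effect curves were classified by fit quality and response size.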
# DT40 TDP1 no CPT – qHTS for Inhibitors of human tyrosyl-DNA phosphodiesterase 1 (TDP1): qHTS in cells in absence of CPT; DT40 Tdp1-/- hTDP1 cells, no CPT, ATP luminescence, 48 h; Potency, µM (titrated, usually from 46.2 µM), without a hit: top-dose activity change, negative = growth inhibition, usual class: inhibitors; hit rate 15% among 420,000; AID 686978, 2013; further: potency means the concentration at half of the fitted maximal effect; nearly all actives have a fitted effect of over 55% in size
#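 Chicken DT40 Tdp1-/- cells complemented with human TDP1, screened without camptothecin (DMSO vehicle only), 400 cells/well. Compounds pin-transferred, cells incubated at 37 °C for at least 48 hr. Growth read as ATP-dependent luminescence (CellTiter-Glo, 30 min at RT).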
# HT1080NT lethal – qHTS for induction of synthetic lethality in tumor cells producing 2HG: qHTS for the HT-1080-NT fibrosarcoma cell line | hit rate 1.6% among 360,000 | Potency, µM (series often up to 46.1 µM), for the others: at the highest dose activity, negative = less viability, hits mostly cytotoxic | HT-1080-NT fibrosarcoma viability, CellTiter-Glo ATP luminescence, 48 h | AID 686970, 2013;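 further: NT is the 2HG producing partner of a matched IDH1 knockdown line; potency means the concentration at half of the fitted maximal effect; 0% = DMSO-treated cells and -100% = media-only wells without cells; nearly all actives have a fitted effect of over 55% in size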
#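 Viability by CellTiter-Glo luminescence after 48 h compound exposure at 37C of HT-1080-NT cells (750/well, RPMI, 5% FBS). % activity scaled between DMSO wells and medium-only wells, then curve-fitted and categorized by curve class.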
# * hit, by the source's call; ? = inconclusive; / = no result given; [ ] = another dose, or the depositor's remark. This is a sample that favours compounds with a hit; in the whole collection about 19% have one here. Unless noted, the call rests on the fitted dose curve; in most records, active means well fitted curve in the direction sought with a large enough effect; inconclusive means small, poorly fitted or top-dose-only effect, or another doubt; inactive means no such curve, though single readings can be large; an effect the other way counts as inactive or inconclusive. Unless noted, on the % scale 0 is the no-effect control and ±100 the full control effect.
SMILES,IL-1B inflam inh,TDP1 cell CPT,HT1080 IDH1KD tx,DT40 TDP1 no CPT,HT1080NT lethal
CC(=O)Nc1sc(C)c(C)c1C(=O)OC(C)C,41.1,?,0.6%,?,2.6%
CCOC(=O)N1CCN(Cc2nc3cc(NC(C)=O)ccc3n2CC)CC1,-12.3,-8.5%,0.9%,-1.5%,-0.1%
Cc1oc2c(O)c(O)ccc2c(=O)c1-c1cnn(-c2ccccc2)c1,84.4,?,?,18.4µM*,?
Cc1ccc(NC(=S)NC(=O)C2CC2)c(C)c1,23.0,-11.3%,1.8%,-0.3%,-0.8%
COCCN1CCN(C(=O)c2cnn(-c3nccc(-c4cc5ccccc5o4)n3)c2C2CC2)CC1,/,-2.3%[9.04 µM],/,-24.8%,/
CC(=O)N1CCN(CCS(=O)(=O)c2ccc(Br)cc2)CC1,-53.2*,-10.3%,2.6%,-2.4%,0.6%
O=C(Nc1cccnc1)NC1CCCCC1,3.1,2.4%,2.1%,8.4%,-1.1%
Cc1sc(N)nc1C12CC3CC(CC(C3)C1)C2,-51.7*,6.4%,-20.1%,?,0.0%
Cc1[nH]nc(C(F)(F)F)c1N=NN1CCOCC1,-10.4,2.59µM*,?,3.26µM*,?
COc1ccc(-c2oc3c(OC)c(OC)c(OC)c(O)c3c(=O)c2OC)cc1OC,33.9,?,-12.3%,20.6µM*,-10.2%
c1cncc(-c2nc3ccccn3c2Nc2ccc3c(c2)OCCO3)c1,-23.9,?,-5.1%,11.6µM*,2.7%
CCN(C(=O)c1cc2c(=O)[nH]c3ccc(C)cc3c2s1)c1ccc(OC)cc1,-9.9,29.1µM*,-1.3%,9.2µM*,-2.7%
Cc1ccccc1C1(O)c2ccccc2-c2ccccc21,16.2,23.1µM*,0.5%,14.6µM*,-2.3%
C=C[C@](C)(O)CCC1C(=C)CC(O)C2C(C)(C)CCCC12C (some centres not stated),/,?,/,9.2µM*,/
Cc1ccc(-c2csc3ncnc(-n4nnc5ccccc54)c23)cc1C,0.0,20.6µM*,3.1%,?,-2.5%
CCOc1ccc(S(=O)(=O)N2CCCC2)c2ccccc12,15.4,?,-19.9%,?,-12.8%
COc1cc2c(cc1OC)[C@H](C)N(CC1C(=O)O[C@@H]3C[C@@]4(C)CCC[C@H](C)[C@@]45OC5[C@H]13)CC2 (some centres not stated),/,-25.8%[9.04 µM],/,?,/
COCCN(C(=O)/C=C/c1ccccc1)c1nnc(-c2cccnc2)s1,4.9,3.0%,-10.3%,?,-1.7%
Cc1ccn2c(NCc3ccco3)c(-c3ccccc3)nc2c1,/,?,5.1%,11.2µM*,0.9%
Cn1ccc2c(N3CCOCC3)cc3c(c21)C1CCC3C1 (configuration not stated),-3.0,-27.9%,-3.9%,?,8.0%
COc1cccc(/C=N/NC(=O)c2ccc3nc[nH]c3c2)c1O,114.6,?,?,-29.7%,?
Cc1ccc(-c2ccc(/C=N\NC(=O)c3cc4c(ccc5ccccc54)o3)o2)cc1[N+](=O)[O-],24.8,10.3µM*,24.0%,9.2µM*,?
O=CN/C=C/c1cc(O)ccc1O,-21.6,4.11µM*,-19.2%,4.61µM*,-18.4%
CC1(C(=O)NS(C)(=O)=O)CCN1C(=O)CC(c1ccccc1)c1ccccc1 (configuration not stated),9.5,-16.6%,0.3%,-0.6%,22.8%
CC(=O)NCc1ccc(S(=O)(=O)N2CCCN(C)CC2)cc1,7.5,?,?,23.1µM*,27.0%
SMILES,IL-1B inflam inh,TDP1 cell CPT,HT1080 IDH1KD tx,DT40 TDP1 no CPT,HT1080NT lethal
CCOc1ccccc1C(=O)OCC(=O)Nc1ccc(OC(F)F)cc1,4.9,2.2%,0.7%,-10.7%,-8.5%
O=C(Cc1ccc(S(=O)(=O)N2CCOCC2)s1)N1CCN(S(=O)(=O)c2ccccc2[N+](=O)[O-])CC1,-6.5,?,1.5%,?,0.8%
O=C(CCCCN1CCCCC1)c1ccc2c(c1)Cc1ccccc1-2,-4.5,?,0.4%,20.6µM*,-29.6%
CCc1nc2c(OCCOc3ccccc3)cccn2c1N(C)C(=O)c1ccc(C)cc1,0.0,?,-15.5%,?,-13.7%
CCN(Cc1nc2ccccc2c(=O)[nH]1)C(=O)COc1ccccc1Cc1ccccc1,-67.0*,4.61µM*,?,4.11µM*,?
NC(N)=N/N=C/c1ccc(Cl)cc1Cl,-99.3*,16.4µM*,16.4µM*,23.1µM*,?
CCN(CC)C(=O)C(c1ccccc1)S(=O)(=O)N1CCOCC1 (configuration not stated),0.0,-3.4%,?,-0.7%,-0.4%
CC(C)Oc1ccc(CNC(=O)c2ccc3c(c2)nc2n3CCOC2)cc1,/,3.0%,/,-4.7%,/
CCCCN(C)C(=O)Cn1c(C2CC(=O)N(c3ccc(C)cc3)C2)nc2ccccc21 (configuration not stated),/,-11.5%,/,-23.3%,/
CC(C)CNC(=S)NC(=O)c1ccc(Cl)cc1Cl,71.3,13µM*,-6.8%,?,0.7%
COc1ccc(Cl)c(Cn2c(NCc3ccccn3)nc3c2c(=O)n(C)c(=O)n3C)c1,-2.7,?,-10.7%,14.6µM*,-18.1%
CC(C)CNC(=O)C1(C)CCCN1Cc1ccc(OC(F)(F)F)cc1 (configuration not stated),14.2,?,2.1%,?,-25.9%
O=C(N/N=C/c1cccs1)c1cccc(S(=O)(=O)Nc2ccc(Cl)cc2)c1,0.0,?,16.4µM*,?,11.6µM*
CC(=O)c1cccc(NC(=O)C2=CN3CCS(=O)(=O)N=C3C=C2)c1,13.6,14.8%,6.7%,0.1%,4.1%
O=C(CSCc1ccc(Cl)cc1)Nc1ccc(S(=O)(=O)N2CCCCCC2)cc1,21.8,?,2.6%,?,1.4%
O=c1c(Cl)nc2cc(Cl)ccc2n1CCNc1ncc(C(F)(F)F)cc1Cl,26.9,0.517µM*,3.3%,0.581µM*,0.9%
O=C(CCN1CCN(c2ccccc2F)CC1)c1ccc(Br)cc1,-1.6,2.59µM*,?,2.91µM*,?
